Drawing on the supplement of paper PMC10981050, this text covers cell viability for 40 compounds.

Molecules are shown by their SMILES.

The subject of one assay is MOLM14. In words: cell viability relative to vehicle control; higher = less cytotoxic. Particulars: 10 µM; SRSF2 genotype: SRSF2 wt/wt. In short, it runs like this: (§1)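 Four leukaemia lines, as CRISPR-edited mutant clones and isogenic wild-type clones, were tested against Selleck bioactive, kinase and epigenetic probe libraries after removal of identity-inconsistent compounds. Cells were exposed to a single 10 µM dose for 48 h, and CellTiter-Glo luminescence was then read. Viability was calculated relative to the on-plate vehicle control.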
The cell viability is a read-out of living cells in per cent, often relative to untreated cells. As to `COc1ncnc(NS(=O)(=O)c2ccc(N)cc2)c1OC` [Sulfadoxine (Sulphadoxine)], the cell viability worked out at 100%.

`OCCc1ccc(O)c(O)c1` [Hydroxytyrosol]: the cell viability was determined as 104%.

`CNc1ccc([N+](=O)[O-])c(Nc2ccc3[nH]ncc3c2)n1`: the cell viability turned out to be 9.24%.

For the compound `Cc1cc2c(F)c(Oc3ncnn4cc(OC[C@@H](C)O)c(C)c34)ccc2[nH]1`, the cell viability amounted to 104%.

With `Cc1nc(-c2ccc(OCC(C)C)c(C#N)c2)sc1C(=O)O` [Febuxostat (Uloric)], the cell viability stood at 105%.

Take `COc1ccc(C(=O)CC(=O)c2ccc(C(C)(C)C)cc2)cc1` [Avobenzone (Parsol 1789)]: the cell viability came out at 98.9%.

Consider `Nc1ccc(Cl)cc1C(=O)C(F)(F)F` [4-Chloro-2-(trifluoroacetyl)aniline hydrochl], for which the cell viability was found to be 109%.

For the compound `NC(=O)OCC(COC(N)=O)c1ccccc1` [Felbamate], the cell viability came to 89.4%.

On to `O=C1CCC(N2C(=O)c3ccccc3C2=O)C(=O)N1` (stereo unspecified) [Thalidomide], for which the cell viability is 86.7%.

As to `C[C@@]1(CO)C[C@@H](O)C[C@@]2(C)[C@@H]3CC[C@](C)([C@@H](O)CO)C=C3CC[C@H]12` [Kirenol], the cell viability worked out at 104%.

Consider `CCC[C@H](NC(=O)/C(C#N)=C/c1cccc(Br)n1)c1ccccc1` [Degrasyn (WP1130)], for which the cell viability was determined as 0.25%.

As to `O=C(Nc1ccccc1)N1CCN(c2nc(-c3ccccc3)ns2)CC1`, the cell viability stood at 99%.

For `CCCCCCCCCC=O` [Decyl aldehyde], the cell viability came out at 105%.

As for `CC1(C)CCC2(C(=O)O)CCC3=C(C(CCl)CC4C3(C)CCC3C4(C)CC(O)C(O)C3(C)C(=O)O)C2C1` (stereo unspecified) [Senegenin], the cell viability was 106%.

For the compound `CS(=O)(=O)Nc1cc2occ(NC=O)c(=O)c2cc1Oc1ccccc1` [Iguratimod], the cell viability amounted to 108%.

For the compound `OC[C@H]1O[C@@H](Oc2cc(O)cc(/C=C/c3ccc(O[C@@H]4O[C@H](CO)[C@@H](O)[C@H](O)[C@H]4O)cc3O)c2)[C@H](O)[C@@H](O)[C@@H]1O` [Mulberroside A], the cell viability is 97.6%.

Take `Cc1ccc(Sc2ccccc2N2CCNCC2)c(C)c1`: the cell viability was 3.18%.

For `Cc1cc(C(O)=C2C(=O)C(=O)N(CCCN3CCOCC3)C2c2ccncc2)ccc1OCc1ccccc1` (stereo unspecified), the cell viability came to 96.5%.

As to `CCCCCCNC(=O)n1cc(F)c(=O)[nH]c1=O` [Carmofur], the cell viability worked out at 27.3%.

For `COC(=O)C1=CO[C@@H](O[C@@H]2O[C@H](CO)[C@@H](O)[C@H](O)[C@H]2O)[C@@H]2[C@H](C)O[C@@H](O)C[C@H]12` [Morroniside], the cell viability was determined as 89.3%.

Turning to `Cn1cc(C2=C(c3cccc(N)c3)C(=O)NC2=O)c2ccccc21`, the cell viability is 72.1%.

In the case of `COCC[n+]1c2c(n(Cc3cnccn3)c1C)C(=O)c1ccccc1C2=O` [YM155 (Sepantronium Bromide)], the cell viability worked out at 0.32%.

On to `CCOCc1nc2c(N)nc3ccccc3c2n1CC(C)(C)O` [Resiquimod], for which the cell viability was determined as 96.1%.

As to `Cn1sc(=O)n(Cc2ccccc2)c1=O`, the cell viability was 0.54%.

For the compound `O=C(CCCCCN1C(=O)c2cccc3cccc(c23)C1=O)NO` [Scriptaid], the cell viability turned out to be 0.53%.

As for `O=C(O)CNC(=O)c1ccccc1` [Hippuric acid], the cell viability came to 107%.

As for `Cn1cc(-c2ccc3nnc(Sc4ccc5ncccc5c4)n3n2)cn1`, the cell viability was determined as 99%.

Take `CS(=O)(=O)c1ccc(-c2cnc(NCc3ccco3)n3cnnc23)cc1`: the cell viability came out at 98.5%.

In the case of `Nc1ccc(Oc2ccc(-c3ccc(Oc4ccc(N)cc4)cc3)cc2)cc1` [4,4prime-Bis(4-aminophenoxy)biphenyl], the cell viability was 102%.

Consider `CCCCCOC(=O)Nc1nc(=O)n([C@@H]2O[C@H](C)[C@@H](O)[C@H]2O)cc1F` [Capecitabine (Xeloda)], for which the cell viability turned out to be 101%.

`C=CC(=O)Nc1cc(Nc2nccc(-n3cc(CN(C)C)c(-c4ccccc4)n3)n2)c(OC)cc1N1CCOCC1`: the cell viability turned out to be 75.5%.

The test system of a further assay is OCI-AML2. The assay is described as above. Particulars: 10 µM; SRSF2 genotype: P95H/wt. The essentials:
as §1
For the compound `COc1ccc2cc(C(=O)O)ccc2c1` [6-Methoxy-2-naphthoic acid], the cell viability is 89.4%.

In the case of `OC[C@H]1O[C@H](OCC2O[C@@H](O)[C@H](O)[C@@H](O)[C@@H]2O)[C@H](O)[C@@H](O)[C@H]1O` (stereo partly specified) [Melibiose], the cell viability was determined as 98.5%.

As for `CNC(=O)c1ccc(-c2cnc3ncc(Cc4ccc5ncccc5c4)n3n2)cc1F`, the cell viability stood at 111%.

With `Nc1cc(C(Cl)=C(Cl)Cl)c(S(N)(=O)=O)cc1S(N)(=O)=O` [Clorsulon], the cell viability was 99.9%.

As for `C[C@H](CCC(=O)O)[C@H]1CC[C@H]2[C@@H]3C[C@H](O)[C@@H]4C[C@H](O)CC[C@]4(C)[C@H]3CC[C@]12C` [Hyodeoxycholic acid (HDCA)], the cell viability is 93.1%.

For `COc1ccc(C[C@@H]2c3cc(Oc4cc(C[C@@H]5c6cc(OC)c(OC)cc6CCN5C)ccc4O)c(OC)cc3CCN2C)cc1` [Neferine], the cell viability came to 102%.

`CN1CC(O)c2cc(N=NC(N)=O)c(O)cc21` (stereo unspecified) [Carbazochrome]: the cell viability was 98.8%.

On to `COc1ccccc1N1CCN(CCN(C(=O)C2CCCCC2)c2ccccn2)CC1`, for which the cell viability is 74.9%.

As to `CCCCCCCCCC[C@H](C(=O)O)[C@]1(C(=O)O)CCC(=O)O1` [Spiculisporic Acid], the cell viability was determined as 95.5%.

Consider `COc1ncnc(NS(=O)(=O)c2ccc(N)cc2)c1OC` [Sulfadoxine (Sulphadoxine)], for which the cell viability turned out to be 98.5%.

On to `OCCc1ccc(O)c(O)c1` [Hydroxytyrosol], for which the cell viability came to 105%.

On to `CNc1ccc([N+](=O)[O-])c(Nc2ccc3[nH]ncc3c2)n1`, for which the cell viability was 18.9%.

For the compound `Cc1cc2c(F)c(Oc3ncnn4cc(OC[C@@H](C)O)c(C)c34)ccc2[nH]1`, the cell viability was 97.5%.

For `Cc1nc(-c2ccc(OCC(C)C)c(C#N)c2)sc1C(=O)O` [Febuxostat (Uloric)], the cell viability was 119%.

On to `COc1ccc(C(=O)CC(=O)c2ccc(C(C)(C)C)cc2)cc1` [Avobenzone (Parsol 1789)], for which the cell viability came to 61.2%.

As to `Nc1ccc(Cl)cc1C(=O)C(F)(F)F` [4-Chloro-2-(trifluoroacetyl)aniline hydrochl], the cell viability was 105%.

On to `NC(=O)OCC(COC(N)=O)c1ccccc1` [Felbamate], for which the cell viability is 96.5%.

In the case of `O=C1CCC(N2C(=O)c3ccccc3C2=O)C(=O)N1` (stereo unspecified) [Thalidomide], the cell viability was 93.8%.

Regarding `C[C@@]1(CO)C[C@@H](O)C[C@@]2(C)[C@@H]3CC[C@](C)([C@@H](O)CO)C=C3CC[C@H]12` [Kirenol], the cell viability stood at 94.6%.

In the case of `CCC[C@H](NC(=O)/C(C#N)=C/c1cccc(Br)n1)c1ccccc1` [Degrasyn (WP1130)], the cell viability was 0.67%.

As for `O=C(Nc1ccccc1)N1CCN(c2nc(-c3ccccc3)ns2)CC1`, the cell viability amounted to 62.7%.

On to `CCCCCCCCCC=O` [Decyl aldehyde], for which the cell viability is 100%.

In the case of `CC1(C)CCC2(C(=O)O)CCC3=C(C(CCl)CC4C3(C)CCC3C4(C)CC(O)C(O)C3(C)C(=O)O)C2C1` (stereo unspecified) [Senegenin], the cell viability worked out at 105%.

Regarding `CS(=O)(=O)Nc1cc2occ(NC=O)c(=O)c2cc1Oc1ccccc1` [Iguratimod], the cell viability came out at 117%.

In the case of `OC[C@H]1O[C@@H](Oc2cc(O)cc(/C=C/c3ccc(O[C@@H]4O[C@H](CO)[C@@H](O)[C@H](O)[C@H]4O)cc3O)c2)[C@H](O)[C@@H](O)[C@@H]1O` [Mulberroside A], the cell viability worked out at 97.1%.

As to `Cc1ccc(Sc2ccccc2N2CCNCC2)c(C)c1`, the cell viability stood at 0.2%.

In the case of `Cc1cc(C(O)=C2C(=O)C(=O)N(CCCN3CCOCC3)C2c2ccncc2)ccc1OCc1ccccc1` (stereo unspecified), the cell viability is 103%.

Take `CCCCCCNC(=O)n1cc(F)c(=O)[nH]c1=O` [Carmofur]: the cell viability is 57.9%.

Turning to `COC(=O)C1=CO[C@@H](O[C@@H]2O[C@H](CO)[C@@H](O)[C@H](O)[C@H]2O)[C@@H]2[C@H](C)O[C@@H](O)C[C@H]12` [Morroniside], the cell viability came to 88.8%.

For the compound `Cn1cc(C2=C(c3cccc(N)c3)C(=O)NC2=O)c2ccccc21`, the cell viability was 78.8%.

Turning to `COCC[n+]1c2c(n(Cc3cnccn3)c1C)C(=O)c1ccccc1C2=O` [YM155 (Sepantronium Bromide)], the cell viability came out at 0.31%.

As for `CCOCc1nc2c(N)nc3ccccc3c2n1CC(C)(C)O` [Resiquimod], the cell viability amounted to 95.8%.

Consider `Cn1sc(=O)n(Cc2ccccc2)c1=O`, for which the cell viability amounted to 0.07%.

On to `O=C(CCCCCN1C(=O)c2cccc3cccc(c23)C1=O)NO` [Scriptaid], for which the cell viability was 0.32%.

Turning to `O=C(O)CNC(=O)c1ccccc1` [Hippuric acid], the cell viability came to 103%.

As for `Cn1cc(-c2ccc3nnc(Sc4ccc5ncccc5c4)n3n2)cn1`, the cell viability was 98%.

Regarding `CS(=O)(=O)c1ccc(-c2cnc(NCc3ccco3)n3cnnc23)cc1`, the cell viability was found to be 101%.

Turning to `Nc1ccc(Oc2ccc(-c3ccc(Oc4ccc(N)cc4)cc3)cc2)cc1` [4,4prime-Bis(4-aminophenoxy)biphenyl], the cell viability was found to be 96%.

Turning to `CCCCCOC(=O)Nc1nc(=O)n([C@@H]2O[C@H](C)[C@@H](O)[C@H]2O)cc1F` [Capecitabine (Xeloda)], the cell viability is 92.8%.

As for `C=CC(=O)Nc1cc(Nc2nccc(-n3cc(CN(C)C)c(-c4ccccc4)n3)n2)c(OC)cc1N1CCOCC1`, the cell viability amounted to 63.9%.
